Rows were chosen to be rich in hits. Some 1.1% of all compounds tested hit in one or more screens of this group.
NCOA1 inh: human NCOA1 inhibition | 360,000 compounds, 0.12% hits | HEK293 GAL4-SRC1 luciferase reporter, luminescence | AID 588354 | inhibition, % at 3.6 µM;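 active = inhibition above the campaign mean plus 3 SD, with each screening campaign given its own cutoff, cut at about 60% in these data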;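 also: 0% = DMSO treated cells and 100% = gossypol at 36 µM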
NR5A2 inv ag: inverse agonists of human LRH-1 (NR5A2); HEK293T StAR-luciferase reporter, LRH-1 transfected, 24 h; inhibition, % at 3.6 µM; 360,000 compounds, 0.13% hits;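 active = inhibition above the mean inhibition of all tested compounds plus 3 SD, cut at about 73% in these data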;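 also: 0% = DMSO wells and 100% = reporter-only cells lacking LRH-1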
GalR3 antag: antagonists of human GalR3 | O60755 | HEK293 GalR3-CNG cAMP membrane potential fluorescence; galR3 body fused to GalR1 C-terminus | inhibition, % at 3 µM | 360,000 compounds, 0.44% hits | AID 651719;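 active = inhibition above the screen-wide average plus 3 SD, cut at about 13% in these data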;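 also: forskolin and galanin both at EC90 stimulate the cells; cAMP rise reported by CNG channel membrane potential dye signal; 0% = forskolin plus galanin with DMSO and 100% = forskolin alone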
Target sequence (O60755 1-299 limits assumed): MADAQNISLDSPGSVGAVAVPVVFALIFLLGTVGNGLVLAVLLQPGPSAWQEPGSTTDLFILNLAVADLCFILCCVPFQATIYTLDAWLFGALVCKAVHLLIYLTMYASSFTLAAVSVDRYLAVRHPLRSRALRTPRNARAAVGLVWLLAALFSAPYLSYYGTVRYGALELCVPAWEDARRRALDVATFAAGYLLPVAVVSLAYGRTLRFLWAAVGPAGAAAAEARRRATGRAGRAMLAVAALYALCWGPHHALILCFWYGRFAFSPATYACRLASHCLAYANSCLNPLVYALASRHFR
COUP-TFII inh: NR2F2 (human) inhibition, primary screen; P24468; HEK293T NGFI-A luciferase reporter, luminescence; inhibition, % at 8.6 µM; 370,000 compounds, 0.7% hits; AID 686940;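 active = inhibition above a per-plate cutoff, mean inhibition of test wells between control levels plus 3 SD, cut at about 38% in these data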;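 also: cells cotransfected with COUP-TFII expression vector driving the NGFI-A reporter; 0% = median of COUP-TF2 test wells and 100% = reporter-only cells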
Target sequence (P24468 whole entry, looked up): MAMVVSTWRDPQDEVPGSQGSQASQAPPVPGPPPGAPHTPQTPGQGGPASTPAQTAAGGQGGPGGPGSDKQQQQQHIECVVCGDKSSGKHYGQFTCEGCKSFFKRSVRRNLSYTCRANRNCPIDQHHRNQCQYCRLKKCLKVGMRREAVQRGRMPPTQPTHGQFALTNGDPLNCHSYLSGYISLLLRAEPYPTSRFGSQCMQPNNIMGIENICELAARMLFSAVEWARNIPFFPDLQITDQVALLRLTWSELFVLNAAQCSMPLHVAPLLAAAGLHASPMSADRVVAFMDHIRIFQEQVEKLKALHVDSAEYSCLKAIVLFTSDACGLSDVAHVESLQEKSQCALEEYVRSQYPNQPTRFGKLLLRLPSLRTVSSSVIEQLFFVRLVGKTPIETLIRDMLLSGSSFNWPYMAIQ
NCOA2 inhibitor: inhibits human steroid receptor coactivator 2; Q15596; HEK293 GAL4-SRC2 luciferase reporter, luminescence; inhibition, % at 9 µM; 370,000 compounds, 0.17% hits; AID 651957;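 active = inhibition above the mean inhibition of all tested compounds plus 3 SD, set per campaign, cut at about 52% in these data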;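 also: 0% = DMSO treated cells and 100% = cells given Gossypol at 36 µM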
SRC3 inh: inhibitors of human steroid receptor coactivator 3 (SRC3); 360,000 compounds, 0.17% hits; inhibition, % at 3.6 µM; AID 588352; HEK293 GAL4-SRC3 luciferase reporter, luminescence; Q9Y6Q9;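 active = inhibition above a per-campaign cutoff, the mean of all compounds plus 3 SD, cut at about 60% in these data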;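 also: 0% = DMSO-treated cells and 100% = gossypol-treated cells at 36 µM; higher means less SRC3-driven luciferase light from the GAL4 reporter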
GalR3 conf: GalR3 (human) antagonism, confirmation. 1,600 compounds, 59% hits. HEK293 GalR3 CNG cAMP biosensor, membrane potential fluorescence; galR3 fused to GalR1 carboxy tail; challenged with forskolin and galanin at EC90. inhibition, % at 3 µM. AID 652245. shares compounds with GalR3 antag;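 active = inhibition above the primary screen's cutoff, the mean inhibition of all screened compounds plus 3 SD, cut at about 13% in these data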;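 also: 0% = forskolin plus galanin and 100% = forskolin alone with DMSO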
CNG parental: parental cell agonism counter-screen for GalR3 antagonists. shares compounds with GalR3 antag. HEK293-CNG parental cells, cAMP membrane potential fluorescence; normalised: DMSO wells 0%, forskolin wells 100%. activation, % at 3 µM. 1,600 compounds, 10% hits; in the data active = activation above about 1.3%
* marks the source's active call; other numbers are inactive results; . = no result given; ! = not active in a repeat.

SMILES	NCOA1 inh	NR5A2 inv ag	GalR3 antag	COUP-TFII inh	NCOA2 inhibitor	SRC3 inh	GalR3 conf	CNG parental
COCCCN(Cc1cccs1)S(=O)(=O)c1csc(C(N)=O)c1	-5.2	-3.1	-7.6	3.9	-39.7	6.1	.	.
C=CCN1C(=O)[C@H](CC(=O)N2CCCCC2)[C@@]2(C(=O)OCC)CCCC=C12	.	.	.	-9.1	15.0	.	.	.
Cc1cnn(-c2ccccc2)c1NC(=O)COCc1ccccc1	.	.	.	11.5	0.2	.	.	.
CCOC(=O)Cc1csc(NC(=O)c2cc(=O)c3ccccc3o2)n1	-7.0	-6.8	91.8*	6.8	13.0	-10.4	89.9*	0.2
Cc1ccc(S(=O)(=O)N(C)Cc2cc3cc(C)ccc3[nH]c2=O)cc1	12.4	-20.0	4.2	-11.6	13.6	7.9	.	.
COc1ccc(C(NC(C)=O)c2nccc3cc(OC)c(OC)cc23)cc1OC (stereo not drawn)	-6.4	-4.3	23.1*	-12.0	-3.7	-8.5	2.8	0.0
CCOC(=O)c1ccc(NC(=O)Nc2nncs2)cc1	-59.1	-27.0	14.0*	-71.2	-34.2	-43.1	19.6*	1.4*
CCCCOc1ccc(C(=O)Nc2ccc(CN3CCOCC3)cc2)cc1	17.0	20.1	-8.1	31.6	28.4	5.4	.	.
O=C(COC(=O)c1cccc(Br)c1)Nc1ccc2[nH]c(=O)[nH]c2c1	-5.3	-3.6	32.5*	17.0	-13.2	4.0	48.8*	-0.1
CC1(C)CC(=O)C2=C(C1)NC1=C(C(=O)c3ccccc31)C2c1ccc(O)cc1 (stereo not drawn)	-3.8	4.6	34.4*	1.2	5.9	9.8	60.2*	-0.6
Cc1[nH]nc(SCC(=O)N2CCCCCC2)c1[N+](=O)[O-]	-13.0	-9.8	13.9*	-30.2	-13.8	-1.6	3.7	0.1
Cc1ccc(S(=O)(=O)N(C)[C@H]2C[C@H]3c4cc(N5CCOCC5)ccc4CCN3C[C@H]2[C@H](C)O)cc1	.	.	.	-16.9	4.0	.	.	.
CCCCS(=O)(=O)N1CCCc2nc(-c3ccc(F)cc3)ccc21	.	.	-7.3	-9.6	-27.7	.	.	.
CS(=O)(=O)c1nc(-c2ccc(F)cc2)cc(C(F)(F)F)n1	-39.5	-26.9	25.7*	-57.9	-0.1	-35.7	24.9*	0.8
CN(C)[C@H]1CCN(c2ccc3c(c2)O[C@@H]2CCN(C2)S3(=O)=O)C1	.	.	.	4.5	6.6	.	.	.
CNc1nc2c(N)ncnc2n1[C@H]1O[C@@H](CO)[C@H](O)[C@@H]1O	-25.7	40.3	26.1*	-32.8	30.6	-31.9	39.9*	0.3
COc1ccc(-n2c(SCc3ccc([N+](=O)[O-])cc3)nnc2-c2ccccc2)cc1	-3.8	11.4	57.2*	10.6	-3.3	16.7	63.5*	0.3
CCCCNC(=S)Nc1cccc2cnccc12	3.0	27.1	0.7	14.1	0.7	11.4	.	.
CC(C)(C)S(=O)N1C[C@@H]2CC(=O)C(CCO)=C2[C@H]1CCO (stereo partly drawn)	.	.	-5.0	7.7	-14.9	.	.	.
COc1cc(C2C3=C(CCCC3=O)Nc3ccc4ncccc4c32)ccc1O (stereo not drawn)	-14.2	-17.4	15.1*	-11.8	-50.8	3.8	6.4	-0.4
COc1ccc(-n2ncc3c(N4CCC(C(N)=O)CC4)ncnc32)cc1	-102.5	-113.0	-3.6	-33.2	-55.8	-110.7	.	.
CCOc1ccc(NC(=O)c2ccc(OCC3CCCO3)cc2)cc1S(=O)(=O)N(CC)CC (stereo not drawn)	1.0	-5.7	-6.4	13.0	4.2	7.3	.	.
Cc1ccccc1S(=O)(=O)/N=C(/c1ccccc1)N1CCOCC1	-6.2	16.8	13.8*	16.7	13.8	22.2	6.6	-0.2
COc1cccc(-c2nnc3sc(C4CCCCC4)nn23)c1	51.7	7.1	-4.9	24.7	15.6	37.5	.	.
COC(=O)[C@]12C[C@H](CC(=O)NCCCCc3ccccc3)C(=O)N(CCC3=CCCCC3)C1=C[C@H](C1CCCC1)O[C@@H]2C	.	.	.	7.2	6.2	.	.	.
SMILES	NCOA1 inh	NR5A2 inv ag	GalR3 antag	COUP-TFII inh	NCOA2 inhibitor	SRC3 inh	GalR3 conf	CNG parental
CC(=O)N1CCN(c2ccc(NC(=S)NC(=O)COc3ccc(C(C)(C)C)cc3)cc2)CC1	3.5	8.8	29.8*	11.4	4.0	22.0	95.2*	-0.6
O=C(NCCOc1ccccc1)c1n[nH]c(=O)c2ccccc12	-10.1	-21.2	20.4*	-26.8	-26.6	-19.9	1.0	-0.2
CCN(c1cccc(C)c1)S(=O)(=O)c1ccc2c(c1)CCN2C(C)=O	7.7	5.3	-3.2	9.3	1.2	10.9	.	.
Cc1occc1-c1nnc(SCC(=O)NCCc2ccccc2)o1	-33.3	-16.9	0.3	-23.8	-37.1	-13.1	.	.
CCN(CC)c1ccc(/C=N/NC(=O)c2cccc(S(=O)(=O)N3CCOCC3)c2)cc1	-3.3	24.4	-4.3	-10.2	2.2	-15.2	.	.
CCC(=O)N(C)C[C@@H]1[C@H](c2ccc(C3=CCCCC3)cc2)[C@H](CO)N1C(=O)CC	.	.	.	-6.6	-13.2	.	.	.
Cc1cccc(C)c1NC(=O)COC(=O)c1c2c(nc3ccccc13)/C(=C\c1ccc3c(c1)OCO3)CCC2	-0.9	-6.1	.	19.0	-20.0	28.7	-3.3	0.2
O=C(CCN1C(=O)/C(=C/c2ccccc2Cl)SC1=S)NNC(=O)c1ccccc1O	-12.7	-22.8	-8.7	13.1	-8.7	-1.4	.	.
O=C(Nc1ccccc1Cc1ccccc1)c1ccccc1NS(=O)(=O)c1ccc(Cl)s1	13.4	25.2	96.2*	29.3	30.1	34.8	103.5*	-0.5
COc1cccc(C2=NN(C(=O)c3cccs3)C(O)(C(F)(F)F)C2)c1 (stereo not drawn)	16.0	2.9	13.2*	5.3	12.1	9.2	3.3	0.9
COc1ccc(NC(=O)Cn2nc(C(=O)O)c3ccccc3c2=O)cc1Cl	-13.8	10.3	12.7*	-3.8	-10.3	2.8	2.0	0.1
C[C@H](NCCc1ccc(O)cc1)[C@H](O)c1ccc(O)cc1	-56.0	15.6	38.8*	-56.6	-25.4	-16.9	62.4*	0.8
COc1ccc(NCc2nnc(SCC(=O)Nc3ccc(OC)cc3)n2C)cc1	-30.2	1.0	-5.2	4.4	-13.7	-0.8	.	.
COc1ccccc1C(=O)Nc1cc2c(cc1C(=O)O)OCCCO2	-30.2	-4.3	12.7*	-5.2	1.8	-10.5	2.8	0.1
CCCCNC(=O)COC(=O)c1ccccc1F	-20.2	-0.9	18.6*	-2.2	-7.5	18.2	2.2	0.0
CCOc1cc(/C=C2\CCC/C(=C\c3cc(Cl)c(O)c(OCC)c3)C2=O)cc(Cl)c1O	20.0	41.3	24.1*	8.9	-19.8	48.5	53.5*	-0.1
COc1ccc(C(=O)c2ccc3oc(-c4ccc(OC)cc4)c(-c4ccc(O)cc4)c3c2)cc1	2.7	-34.1	12.7*	-16.5	-16.5	-2.2	5.4	-0.8

Screening results (PubChem)
